The source made the active and inactive calls. Unless noted, the rule behind the calls is not given here.
Assays:
[1] = compounds binding Alexa647 anti-His antibody – biochemical, small-molecule microarray, 635 nm fluorescence, artefact control for SMM control protein annotation, primary screen (AID 1128); conditions: higher = more signal;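 note: score merges feature fluorescence with signal-to-noise for each printed compound spot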
[2] = system: Human papillomavirus type 1a E7 protein (residues 1-88); test: HPV1a E7 small-molecule binders, primary screen, biochemical, small-molecule microarray, residues 1-88, 635 nm (AID 1129); conditions: small-molecule microarray binding, fluorescence 635 nm; higher = more signal
[3] = target: Focal adhesion kinase 1 (Homo sapiens) (UniProt Q05397); test: PTK2 protein binding on printed compound slides – biochemical, small-molecule microarray, 635/667 nm fluorescence, BSA, DTT, primary screen (AID 1130); conditions: 635 nm fluorescence, higher = more signal;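 note: composite of spot emission at 667 nm and signal to noise over triplicate slides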
[4] = system: Fibrinogen (Alexa647-labelled); test: Alexa647-fibrinogen binding to printed small molecules – biochemical, small-molecule microarray, 635/667 nm fluorescence, artefact control for SMM control-protein annotation, profiling panel (AID 1131); conditions: fibrinogen-A647 binding fluorescence, higher = more signal;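 note: z-score merges 667 nm fluorescence with per-spot signal-to-noise over triplicate slides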
[5] = target: Follistatin (Homo sapiens) (UniProt P19883); test: FST protein binding to printed compounds – biochemical, small-molecule microarray, 635/667 nm fluorescence, primary screen (AID 1132); conditions: 635 nm fluorescence, higher = more signal
[6] = target: Fibroblast growth factor 2 (Homo sapiens) (UniProt P09038); test: basic fibroblast growth factor binding to printed compounds – biochemical, small-molecule microarray, 635/667 nm fluorescence, primary screen (AID 1133); conditions: FGF2, fluorescence 635/667, higher = more signal
[7] = JC-1 mitochondrial potential readout, lung cancer cells – cell-based, A549, JC-1 fluorescence, basal, 24 h, 100 nL, profiling panel (AID 1138); conditions: higher = more signal;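 note: A549 lung adenocarcinoma cells under basal conditions with no added stimulus; test concentration not given here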
Lefty1 = Lefty1 protein binding to printed compounds – biochemical, small-molecule microarray, 635/667 nm fluorescence, primary screen (AID 1139); conditions: fluorescence 635/667, higher = more signal
[8] = system: wheat germ agglutinin (Triticum aestivum), Alexa647-labelled; test: Alexa647-WGA lectin binding to printed small molecules – biochemical, small-molecule microarray, 635/667 nm fluorescence, artefact control for SMM control-protein annotation, profiling panel (AID 1140); conditions: WGA-A647 binding, 635 nm fluorescence, higher = more signal;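 note: score merges 667 nm feature emission with signal to noise over triplicate slides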
[9] = target: Luciferin 4-monooxygenase (Photinus pyralis) (UniProt P08659); test: inhibition of purified Photinus pyralis luciferase – biochemical, luminescence, purified enzyme, 2006 set, primary screen (AID 1141); conditions: purified firefly luciferase, SteadyGlo luminescence, 30 min; higher = more signal, called active from +8 up or from −8 down;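 note: cell-free assay with purified firefly luciferase at 100 ng per well in PBS; test concentration not given here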
[10] = system: Wnt5a (protein binding on small-molecule microarray); test: small molecules binding Wnt5a protein – biophysical, small-molecule microarray, 635/667 nm fluorescence, primary screen (AID 1142); conditions: 635 nm fluorescence, higher = more signal;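 note: fluorescence read at 667 nm with signal to noise per printed feature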
[11] = ATP-based viability of Huh7 replicon cells – cell-based, CellTiter-Glo luminescence, basal, 48 h, cytotoxicity control for HCV replication inhibitor project, primary screen (AID 1143); conditions: higher = more signal, called active from +8 up or from −8 down;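 note: Huh7 hepatoma cells carrying a hepatitis C replication reporter with no stimulus; test concentration not given here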
[12] = Pseudomonas biofilm growth suppression – PAO1 strain, BacTiter-Glo luminescence, LB-PBS, primary screen (AID 1144); conditions: P. aeruginosa PAO1 biofilm, 12 h, higher = more signal
[13] = basal CRE-LacZ reporter activity in PC12 – cell-based, unstimulated, primary screen (AID 1145); conditions: no forskolin, luminescence, 4.5 h, higher = more signal, called active from +8 up or from −8 down
[14] = forskolin-driven CRE-LacZ activity in PC12 – cell-based, CRE-LacZ reporter, forskolin-stimulated, primary screen (AID 1146); conditions: luminescence, 4.5 h, higher = more signal, called active from +8 up or from −8 down;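 note: PC12 cells with 6xCRE LacZ reporter stimulated by forskolin 10 µM; beta-galactosidase reporter signal reflecting CREB driven transcription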
[15] = target: Streptavidin (Streptomyces avidinii) (UniProt P22629); test: compounds binding control protein streptavidin – biophysical, small-molecule microarray, 635/667 nm fluorescence, artefact control for SMM compound annotation, primary screen (AID 1147); conditions: higher = more signal;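 note: signal reflects streptavidin binding to arrayed compounds as a control protein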
[16] = probe aInhba binding on compound microarray – biochemical, small-molecule microarray, 635/667 nm fluorescence, primary screen (AID 1148); conditions: higher = more signal;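 note: score merges 667nm spot fluorescence with signal-to-noise for antibody binding to printed compounds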
Torsin-1A (Homo sapiens) [17] = target: Torsin-1A (Homo sapiens) (UniProt O14656); test: TOR1A wild-type binding on microarray – cell lysate, small-molecule microarray, lysate, 635/667 nm, primary screen (AID 1149); conditions: COS7 hTOR1A-WT lysate, 635 nm fluorescence, higher = more signal
Torsin-1A (Homo sapiens) [18] = target: Torsin-1A (Homo sapiens) (UniProt O14656); test: torsin A mutant lysate binding on microarrays – cell lysate, small-molecule microarray, COS7 lysate, 635/667 nm fluorescence, primary screen (AID 1150); conditions: COS7 hTOR1A mutant lysate, 635 nm fluorescence, higher = more signal;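 note: score pools 667 nm emission and signal to noise measuring lysate protein binding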
[19] = system: Sonic hedgehog protein (Shh); test: Sonic hedgehog microarray binding compounds – biochemical, small-molecule microarray, 635/667 nm fluorescence, primary screen (AID 1151); conditions: 635 nm fluorescence, higher = more signal;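 note: Shh protein binding to compounds spotted on small-molecule microarray slides; score combines spot fluorescence intensity with signal-to-noise across triplicate slides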

Chain of Streptavidin (Streptomyces avidinii) (P22629 whole entry, looked up): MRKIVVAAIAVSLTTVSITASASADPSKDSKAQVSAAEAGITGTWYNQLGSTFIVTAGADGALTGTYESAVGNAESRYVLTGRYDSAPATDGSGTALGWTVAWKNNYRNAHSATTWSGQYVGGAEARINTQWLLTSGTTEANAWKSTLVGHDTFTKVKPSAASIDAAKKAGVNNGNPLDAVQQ
Chain of Luciferin 4-monooxygenase (Photinus pyralis) (P08659 whole entry, looked up): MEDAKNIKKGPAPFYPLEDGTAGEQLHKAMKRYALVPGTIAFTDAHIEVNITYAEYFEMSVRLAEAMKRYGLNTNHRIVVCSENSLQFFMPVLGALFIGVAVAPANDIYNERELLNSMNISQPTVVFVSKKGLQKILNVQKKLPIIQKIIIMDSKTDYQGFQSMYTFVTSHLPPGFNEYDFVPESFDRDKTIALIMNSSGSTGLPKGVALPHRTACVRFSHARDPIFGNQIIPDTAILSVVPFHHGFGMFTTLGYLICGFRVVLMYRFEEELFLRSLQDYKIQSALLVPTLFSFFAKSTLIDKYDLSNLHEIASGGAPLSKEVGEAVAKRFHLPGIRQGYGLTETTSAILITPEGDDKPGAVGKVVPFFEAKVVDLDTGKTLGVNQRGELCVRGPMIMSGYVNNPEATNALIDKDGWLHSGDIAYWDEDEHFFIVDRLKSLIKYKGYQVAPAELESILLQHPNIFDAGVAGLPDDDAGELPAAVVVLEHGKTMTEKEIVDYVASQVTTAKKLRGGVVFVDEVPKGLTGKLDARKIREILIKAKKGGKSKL
Chain of Follistatin (Homo sapiens) (P19883 whole entry, looked up): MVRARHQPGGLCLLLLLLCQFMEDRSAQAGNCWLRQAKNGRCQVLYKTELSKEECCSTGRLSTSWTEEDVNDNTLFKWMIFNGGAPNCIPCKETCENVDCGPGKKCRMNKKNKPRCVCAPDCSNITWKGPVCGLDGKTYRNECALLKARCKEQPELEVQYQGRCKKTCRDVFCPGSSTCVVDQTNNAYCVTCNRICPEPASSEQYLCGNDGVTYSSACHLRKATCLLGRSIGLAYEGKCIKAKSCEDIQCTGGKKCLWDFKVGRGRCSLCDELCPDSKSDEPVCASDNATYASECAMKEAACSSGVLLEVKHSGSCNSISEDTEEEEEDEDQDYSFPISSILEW
Chain of Fibroblast growth factor 2 (Homo sapiens) (P09038 whole entry, looked up): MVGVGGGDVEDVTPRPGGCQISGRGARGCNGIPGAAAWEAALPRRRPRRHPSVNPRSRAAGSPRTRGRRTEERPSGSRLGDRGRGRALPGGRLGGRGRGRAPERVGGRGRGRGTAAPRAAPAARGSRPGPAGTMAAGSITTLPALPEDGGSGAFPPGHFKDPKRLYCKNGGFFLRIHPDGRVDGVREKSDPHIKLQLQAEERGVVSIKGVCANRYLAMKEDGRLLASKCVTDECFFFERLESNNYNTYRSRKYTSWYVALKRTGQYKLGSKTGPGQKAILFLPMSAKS
Chain of Torsin-1A (Homo sapiens) (O14656 whole entry, looked up): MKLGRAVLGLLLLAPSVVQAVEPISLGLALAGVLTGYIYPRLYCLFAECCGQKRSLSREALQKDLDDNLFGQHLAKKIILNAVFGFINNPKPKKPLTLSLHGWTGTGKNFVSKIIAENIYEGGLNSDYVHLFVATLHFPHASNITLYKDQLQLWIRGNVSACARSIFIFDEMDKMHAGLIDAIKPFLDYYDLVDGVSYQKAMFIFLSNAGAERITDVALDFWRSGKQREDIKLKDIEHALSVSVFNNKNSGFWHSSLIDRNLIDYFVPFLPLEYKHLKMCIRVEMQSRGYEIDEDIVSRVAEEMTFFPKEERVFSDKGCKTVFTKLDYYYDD
Chain of Focal adhesion kinase 1 (Homo sapiens) (Q05397 whole entry, looked up): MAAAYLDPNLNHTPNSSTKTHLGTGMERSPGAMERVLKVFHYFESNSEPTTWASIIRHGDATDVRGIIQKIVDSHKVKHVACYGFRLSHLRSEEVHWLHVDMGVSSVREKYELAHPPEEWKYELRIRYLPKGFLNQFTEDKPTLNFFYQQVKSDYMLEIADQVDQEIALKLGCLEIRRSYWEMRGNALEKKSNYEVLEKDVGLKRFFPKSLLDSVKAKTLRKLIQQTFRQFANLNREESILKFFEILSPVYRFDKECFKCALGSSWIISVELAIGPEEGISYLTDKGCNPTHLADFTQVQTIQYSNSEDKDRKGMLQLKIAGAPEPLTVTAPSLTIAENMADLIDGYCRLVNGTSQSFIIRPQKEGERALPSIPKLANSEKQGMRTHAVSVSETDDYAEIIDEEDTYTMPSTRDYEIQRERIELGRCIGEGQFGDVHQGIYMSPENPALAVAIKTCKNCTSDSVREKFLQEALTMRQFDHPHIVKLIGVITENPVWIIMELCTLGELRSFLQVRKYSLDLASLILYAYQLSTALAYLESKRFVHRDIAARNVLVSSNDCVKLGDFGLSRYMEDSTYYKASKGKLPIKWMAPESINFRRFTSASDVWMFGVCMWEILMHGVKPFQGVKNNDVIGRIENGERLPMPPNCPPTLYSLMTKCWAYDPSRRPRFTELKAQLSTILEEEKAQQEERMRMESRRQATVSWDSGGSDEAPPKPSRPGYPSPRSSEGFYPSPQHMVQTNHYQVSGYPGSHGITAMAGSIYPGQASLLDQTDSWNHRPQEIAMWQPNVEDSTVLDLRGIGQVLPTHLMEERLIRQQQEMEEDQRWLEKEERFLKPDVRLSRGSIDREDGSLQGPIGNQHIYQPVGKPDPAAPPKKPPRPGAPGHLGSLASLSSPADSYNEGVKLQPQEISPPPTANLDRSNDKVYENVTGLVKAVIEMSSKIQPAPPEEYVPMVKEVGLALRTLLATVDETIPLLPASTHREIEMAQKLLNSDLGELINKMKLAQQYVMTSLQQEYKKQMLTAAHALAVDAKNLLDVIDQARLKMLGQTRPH

Row | SMILES | composite z-score [1] | composite z-score [2] | composite z-score [3] | composite z-score [4] | composite z-score [5] | composite z-score [6] | z-score [7] | composite z-score (Lefty1) | composite z-score [8] | z-score [9] | composite z-score [10] | z-score [11] | z-score [12] | z-score [13] | z-score [14] | composite z-score [15] | composite z-score [16] | composite z-score (Torsin-1A (Homo sapiens) [17]) | composite z-score (Torsin-1A (Homo sapiens) [18]) | composite z-score [19]
1 | COc1ccc(O[C@H]2C=C[C@@H](c3ccccc3)O[C@@H]2CON=C(C)C)cc1 | -0.732 | -1.11 | 0.433 | 0.152 | 0.234 | -0.287 | -0.541 | -0.0027 | 0.938 | 0.409 (inactive) | -0.0515 | 0.361 (inactive) | -0.385 (inactive) | 0.113 (inactive) | 0.177 (inactive) | 0.446 | -0.004 | -0.0422 | -0.222 | -0.114
2 | COC(=O)[C@H]1[C@@H](O)[C@@]2(O)c3ccccc3O[C@@]2(c2ccccc2)[C@@H]1c1ccccc1 | 0.434 | 0.0845 | -0.257 | -0.842 | 0.101 | 0.352 | 0.266 | 0.285 | 1.01 | 0.487 (inactive) | -0.113 | -0.359 (inactive) | 0.576 (inactive) | 1.57 (inactive) | 0.0923 (inactive) | -0.419 | -0.0361 | -0.225 | 0.258 | 0.143
3 | CCOC(=O)CCN1C(=O)[C@H]2[C@H]3[C@H](O)[C@H](O)CC(=NOCc4ccccc4)[C@H]3CC[C@H]2C1=O | 0.0669 | -0.469 | -0.017 | 0.658 | -0.851 | -0.772 | 0.229 | -0.579 | 0.343 | 0.563 (inactive) | 0.14 | 0.223 (inactive) | 1.14 (inactive) | -0.295 (inactive) | -0.21 (inactive) | 0.758 | 0.0805 | -0.296 | -0.522 | -0.212
4 | O=C1CCCC=C1C(O)CCCCBr (stereo not given) | 3.06 | 0.466 | -0.0308 | 0.798 | 1.01 | 0.306 | 1.04 | 0.564 | 1.28 | -1.97 (inactive) | 0.0756 | -3.99 (inactive) | -0.548 (inactive) | 1.37 (inactive) | 27 (active) | 1.51 | -0.0523 | 0.201 | 0.686 | 0.333
5 | CC(CCN1CCCCc2nc(C)c(C)cc21)=NO[C@@H](C)c1cn([C@H](CO)Cc2ccccc2)nn1 | 1.67 | 0.285 | 0.321 | 0.624 | 0.915 | 0.545 | 0.868 | 0.828 | -0.101 | 0.175 (inactive) | -0.0648 | -0.831 (inactive) | 0.48 (inactive) | 1.62 (inactive) | -0.0513 (inactive) | 0.336 | -0.016 | 0.803 | 0.728 | 1.02
6 | CCOC(=O)NN=C1C[C@@H](O)[C@@H](O)[C@@H]2[C@@H]3C(=O)N(C(C)(C)C)C(=O)[C@@H]3CC[C@H]12 | 0.322 | 0.215 | 0.064 | 0.0959 | 0.903 | 0.647 | 0.233 | 0.279 | -0.0123 | 0.0659 (inactive) | 0.138 | -0.0395 (inactive) | 0.655 (inactive) | -0.295 (inactive) | 0.269 (inactive) | 0.344 | 0.0427 | 0.446 | 0.307 | 0.187
7 | O=C1C=C[C@@H](O)[C@@H]2[C@@H]3C(=O)N(C[C@@H]4CCCO4)C(=O)[C@@H]3CC[C@@H]12 | 0.518 | 0.686 | 0.18 | 0.418 | 0.23 | 0.535 | -0.117 | 0.756 | 0.221 | -0.0563 (inactive) | -0.142 | -0.228 (inactive) | 0.477 (inactive) | -0.295 (inactive) | -0.593 (inactive) | -0.029 | -0.0424 | 0.294 | 0.462 | 0.159
8 | CC(C)(C)N1C(=O)[C@H]2[C@H]3[C@H](O)[C@H](O)CC(=O)[C@H]3CC[C@H]2C1=O | 0.875 | 0.496 | -0.246 | 0.584 | 0.558 | 0.399 | -0.714 | 0.407 | 0.0902 | 0.206 (inactive) | -0.0509 | -1.06 (inactive) | 0.925 (inactive) | 0.62 (inactive) | 0.95 (inactive) | -0.0955 | -0.0405 | 0.128 | 0.29 | 0.696
9 | COC(=O)[C@H](C)NC(=O)CCC1CC(OC(=O)NCc2ccc3c(c2)OCO3)CC2(CCCC(COC(=O)NCC(c3ccccc3)c3ccccc3)O2)O1 (stereo not given in full) | 1.31 | 1.22 | 0.136 | 0.925 | 0.986 | 0.903 | -1.35 | 1.25 | 0.31 | 0.834 (inactive) | 0.6 | -4.67 (inactive) | -0.405 (inactive) | -0.437 (inactive) | 1.96 (inactive) | 0.693 | -0.0719 | 0.0104 | 0.947 | 1.97
10 | CO[C@H]1COC(=O)[C@H](C)NC(=O)CC=C[C@@H](C)[C@H](OC)COC(=O)[C@@H](OCc2ccccc2)C=C[C@@H]1C | -0.435 | -0.611 | -0.329 | 0.029 | 1.21 | 0.618 | 0.805 | 0.529 | -1.25 | -0.231 (inactive) | -0.0911 | 0.382 (inactive) | 0.213 (inactive) | 0.971 (inactive) | -0.262 (inactive) | -0.697 | -0.0791 | 0.57 | -0.0163 | 0.683
